The text below walks through data of PubChem BioAssay (Tox21).

Structures are written as SMILES. Where “and” joins values, the source holds several entries; their conditions need not be identical. Equal entries are not always repeated. Records with an inconclusive call do not appear. Values without a mark were called inactive. Calls of active or inactive are those of the source. Calls come from the whole dose curve; as a rule, active = well fitted activation curve with a large enough effect in the signal ratio in the repeat runs (not every such curve was filed as active); inconclusive = weak or mixed curves; inactive = flat fitted curve, though single readings scatter; the % refers to the signal ratio.
% is set by controls: 0 for no effect and ±100 for the full control effect; potency is the fitted concentration of half-maximal effect.

The assay is described as follows: qHTS assay to identify small molecule agonists of H2AX (AID 1224845). Particulars: CHO-K1 phospho-H2AX Ser139 HTRF, 3 h; series mostly up to 154 µM; activation (H2AX phosphorylation): at the top concentration. An excerpt: National Center for Advancing Translational Sciences [NCATS]
NIH Chemical Genomics Center [NCGC]
U.S. Environmental Protection Agency [EPA]
National Institutes of Environmental Health Sciences [NIEHS]
National Toxicology Program [NTP]
U.S. Food and Drug Administration [FDA]
HTRF phospho-H2AX (Ser139) assay (Cisbio Bioassays, US) enables the quantitative detection of the histone variant H2AX when phosphorylated on serine 139. When double-stranded DNA breaks, either by ionizing radiation or endogenous physiological processes, H2AX becomes phosphorylated at Ser139. This phospho-Ser139 serves as a sensitive biomarker for the detection of such breaks, localizing the site of DNA repair. So, HTRF phospho-H2AX Ser139 is a pertinent assay to study genome stability, the cell cycle, DNA repair, and it serves as a biomarker for cancer, and to understand aging. Wild type CHO-K1 cells were used to identify the inducers of Phospho-H2AX Ser 139 from the Tox21 10K compound collections.
Tox21 Assay Protocol Summary:
The CHO-K1 cells suspended in culture medium containing 10% FBS were dispensed at 1000 cells/ 3 ul/well in 1536-well white wall/solid bottom plates (Greiner Bio-One North America, NC) using a Multidrop Combi (Thermo Fisher Scientific Inc., Waltham, MA). After the assay plates were incubated at 37C overnight, 23 nl of compounds at 15 concentrations (from 5-48 columns) or positive control (from 1 to 4 columns) were transferred to the assay plates using a Pintool station (Wako, San Diego, CA) into each well resulting in a final DMSO concentration of 0.76%. After 3hr incubation at 37C, 1 uL/well Supplemented Lysis buffer (diluted 100 fold blocking reagent in lysis buffer) (HTRF Phospho-H2A.X (S139) Assay kit from Cisbio US Inc., Bedford, MA) was added using a Flying Reagent Dispenser (FRD) (Aurora Discovery, CA). After 10sec spin at 1000 rpm in a plate centrifuge, the assay plates were incubated at room temperature for 30 min. Then followed by the addition of 1 uL/well detection buffer (containing a mixture of two antibodies, one labeled with cryptate, Anti pH2AX (S139)-K and another labeled with d2, Anti H2AX-d2) using FRD. After incubation at room temperature for 24 hr, the time resolved fluorescence at excitation 320 nm and emissions at 665 nm and 620 nm was measured using an Envision plate reader (PerkinElmer, Waltham, MA).
(In qHTS, concentration-response curves come from the screen itself.)
Regarding `c1ccc2nc(N3CCNCC3)ccc2c1`, the “activation (H2AX phosphorylation)” value was -4.05% [at 70.9 µM].
Still for that read-out and setting: for `[O-][Cl+3]([O-])([O-])O` the value was 0.219%.
The same measure, in the same setting: then `COc1ccc2c3c1O[C@H]1[C@H](O)CC[C@H]4[C@@H](C2)N(C)CC[C@@]341`, with -0.504%; and `CCCCC(CC)COC(=O)OOC(C)(C)C` (stereo not given), with -1.95%.
Still for that read-out and setting: for `O=C(NC(=O)c1c(F)cccc1F)Nc1ccc(Oc2ccc(C(F)(F)F)cc2Cl)cc1F` the value was -4.14%.
For `CN`, the “activation (H2AX phosphorylation)” value was 0.163%.
For the molecule `CC(Cc1ccccc1)N(C)Cc1ccco1` (stereo not given), the “activation (H2AX phosphorylation)” value was -0.856% [at 70.9 µM].
As to `COc1ccc(Cc2nccc3cc(OC)c(OC)cc23)cc1OC`, the “activation (H2AX phosphorylation)” value was 0.584% [at 70.9 µM].
`CC1CCCC1`: the “activation (H2AX phosphorylation)” value is 2.32%.
On the same count and under the same terms, then `O=[N+]([O-])C(Br)Br`, with -2.38%; and `CC1=C2C[C@H]3[C@@H](CC=C4C[C@@H](O)CC[C@@]43C)[C@@H]2CC[C@]12O[C@@H]1C[C@H](C)CN[C@H]1[C@H]2C`, with -0.185% [at 70.9 µM].
On the same count and under the same terms, then `CC1(C)[C@H](/C=C2\CCSC2=O)[C@@H]1C(=O)OCc1coc(Cc2ccccc2)c1`, with -3.42%.
The same measure, in the same setting: for `CCCCc1ccccc1` the value was 1.35%.
Regarding `CCCN`, the “activation (H2AX phosphorylation)” value is -1.77%.
As to `CCOP(=O)(OCC)Oc1cc(C)nc(C(C)C)n1`, the “activation (H2AX phosphorylation)” value is -1.11%.
On to `CNC(C)(C)Cc1ccccc1`, for which the “activation (H2AX phosphorylation)” value was -2.02% [at 70.9 µM].
Consider `Nc1cc(Cl)ccc1Cl`, for which the “activation (H2AX phosphorylation)” value is 0.666%.
On the same count and under the same terms, for `CC(=O)O.CC(=O)O.CC(=O)O.CC(=O)O.CC(=O)O.CC(=O)O.CC(=O)O.O.O.[Cr].[Cr].[Cr]` the value was 0.962%.
On the same count and under the same terms, then `CCOP(=S)(OCC)Oc1cc(C)nc(N(CC)CC)n1`, with -2.88%.
Consider `ClC1(Cl)C2(Cl)C3(Cl)C4(Cl)C(Cl)(Cl)C5(Cl)C3(Cl)C1(Cl)C5(Cl)C24Cl` (stereo not given), for which the “activation (H2AX phosphorylation)” value is -2.5%.
Consider `O=C(O)CCCCCCNC1c2ccccc2CCc2ccccc21`, for which the “activation (H2AX phosphorylation)” value was -1.34% [at 70.9 µM].
In the case of `O=S1OCC2C(CO1)C1(Cl)C(Cl)=C(Cl)C2(Cl)C1(Cl)Cl` (stereo not given), the Potency is 89.9 µM (active) and 101 µM (active).
On to `NC1CCC(CC2CCC(N)CC2)CC1` (stereo not given), for which the “activation (H2AX phosphorylation)” value was -0.314%.
For the molecule `[O]=[Cr][O][Cr]=[O]`, the “activation (H2AX phosphorylation)” value was -1.32%.
Same read-out and setting: then `CN1CCc2cc(Cl)c(O)cc2[C@H]2c3ccccc3CC[C@@H]21`, with -1.42% [at 70.9 µM].
On the same count and under the same terms, for `CC1CN1` (stereo not given) the value was 0.777%; for `CC(Cl)CCl` (stereo not given), -2.42%.
On the same count and under the same terms, then `ClCBr`, with -0.281%; and `CN(C)CCc1c[nH]c2ccccc12`, with 0.108%; and `[Cl][Hg][c]1ccccc1`, with 4.16%.
`O=C(Cl)c1ccccc1F`: the “activation (H2AX phosphorylation)” value is 2.29%.
As for `O=P(Cl)(Cl)Cl`, the “activation (H2AX phosphorylation)” value was -0.261%.
Still for that read-out and setting: for `CCCCON=O` the value was -0.0882%; for `CC(=O)[O-].CC(=O)[O-].CC(=O)[O-].[Sb+3]`, 1.32% [at 5.45 µM].
For the molecule `[O]=[Cr](=[O])([OH])[O][Cr](=[O])(=[O])[OH]`, the Potency is 101 µM (active).
Regarding `C#CCC1=C(C)C(OC(=O)C2C(C=C(C)C)C2(C)C)CC1=O` (stereo not given), the “activation (H2AX phosphorylation)” value was -1.52%.
Same read-out and setting: for `COP(=O)(OC)O/C(=C\Cl)c1cc(Cl)c(Cl)cc1Cl` the value was 0.539%.
Still for that read-out and setting: then `CC(C)c1c(CN(C)C(C)Cc2ccccc2)n(C)n(-c2ccccc2)c1=O` (stereo not given), with 1.75% [at 70.9 µM]; and `CN1C(=O)[C@@H](NC(=O)c2cc3ccccc3[nH]2)N=C(c2ccccc2)c2ccccc21`, with -1.55% [at 70.9 µM]; and `CC(C)[C@@H](Nc1ccc(C(F)(F)F)cc1Cl)C(=O)OC(C#N)c1cccc(Oc2ccccc2)c1` (stereo not given in full), with -2.95%.
